S2 tox = Viability Counterscreen for Primary qHTS for Inhibitors of ATXN expression; S2 cells (HEK-293 line with an ATXN2-luciferase reporter) viability, CellTiter-Fluor protease fluorescence, 24 h; Potency, µM (doses to about 56.7 µM), usual class: cytotoxic; 400,000 compounds, 0.49% hits; note: potency is the fitted concentration of half-maximal effect; nearly all actives have a fitted effect of over 40% in size
HepG2 tox-1 = qHTS for Inhibitors of TGF-b: Cytotox Counterscreen; HepG2 CAGA-GFP viability, ATP luminescence, 18 h; Potency, µM (highest dose often 46.1 µM), for inactives: top-dose activity change, negative = cytotoxicity, hits mostly cytotoxic; 410,000 compounds, 0.76% hits; note: potency is the fitted concentration of half-maximal effect
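CellTiter-Glo luminescence gave cytotoxicity after 18 hours at 37 degrees C. The cells were HepG2 CAGA-GFP in 1% FBS DMEM, stimulated with 500 pg/mL TGF-beta after compound addition. %Activity was normalised to no-cell wells (complete cell-killing) and DMSO (no toxicity), and curves were fitted and classified.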
ATXN2 expr inh = Primary qHTS for Inhibitors of ATXN expression | 360,000 compounds, 0.72% hits | HEK-293 ATXN2-luciferase reporter, luminescence, 24 h | Potency, µM (titrated, usually from 57 µM), for the others: top-dose activity change, negative = inhibition, hits mostly inhibitors | AID 1745845, 2022; note: potency is the fitted concentration of half-maximal effect; % is set by controls: 0 for no effect and ±100 for the full control effect; nearly all actives have a fitted effect of over 55% in size
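qHTS (up to 57 uM final) was run with 24 h compound exposure of reporter cells at 37 °C. Each well was multiplexed: SteadyGlo luminescence measured ATXN2-luciferase expression after a fluorogenic Gly-Phe-AFC viability readout (25 uM final).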
TGFb inhibitor = qHTS for Inhibitors of TGF-b | HepG2 CAGA-GFP TGF-b/SMAD3 reporter, GFP fluorescence, 18 h; TGF-beta stimulated, 500 pg/mL final | Potency, µM (titrated, usually from 46.1 µM), for the others: at the top dose activity, negative = inhibition, hits mostly inhibitors | 410,000 compounds, 1.2% hits; note: potency is the fitted concentration of half-maximal effect; % is set by controls: 0 for no effect and ±100 for the full control effect; nearly all actives have a fitted effect of over 65% in size
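HEPG2 CAGA-GFP cells (1000/well, DMEM with 1% FBS) were pre-incubated 2 h at 37 degrees C, given compound by pin tool, then stimulated with TGF-beta at 500 pg/mL final for 18 h before per-cell GFP fluorescence imaging.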
CtBP-E1A inh = qHTS Assay for Inhibitors of the CtBP/E1A Interaction. CtBP / adenovirus E1A interaction (AlphaScreen). AlphaScreen GST-E1A/His-CtBP binding, 1536-well; hits give low values. activity change, % (concentration not given with the values). 340,000 compounds, 0.49% hits; in the data active = activity change below about -65%; inconclusive = mostly about -30% to -63%; note: % is set by controls: 0 for no effect and ±100 for the full control effect
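Steps: dispense buffer (Tris pH 8.0, NaCl 300 mM, TCEP 1 mM, BSA, Tween 20); add 5X protein mix (GST-E1A, His-CtBP, 125 nM each); pin 23 nL compound; 2 h at 37 °C, dark; add 5X beads (50 ug/mL); 1 h; read.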
Six1-Eya2 blk = qHTS Assay for Inhibitors of the Six1/Eya2 Interaction | AlphaScreen GST-Six1/His-Eya2 binding, biochemical; hits give low values | activity change, % (test concentration not listed) | 360,000 compounds, 0.56% hits | Homeobox protein SIX1 (Homo sapiens) + Protein phosphatase EYA2 (Homo sapiens), …; in the data active = activity change below about -65%; inconclusive = mostly about -30% to -63%; note: % is set by controls: 0 for no effect and ±100 for the full control effect
Target sequence (O00167 whole entry, looked up): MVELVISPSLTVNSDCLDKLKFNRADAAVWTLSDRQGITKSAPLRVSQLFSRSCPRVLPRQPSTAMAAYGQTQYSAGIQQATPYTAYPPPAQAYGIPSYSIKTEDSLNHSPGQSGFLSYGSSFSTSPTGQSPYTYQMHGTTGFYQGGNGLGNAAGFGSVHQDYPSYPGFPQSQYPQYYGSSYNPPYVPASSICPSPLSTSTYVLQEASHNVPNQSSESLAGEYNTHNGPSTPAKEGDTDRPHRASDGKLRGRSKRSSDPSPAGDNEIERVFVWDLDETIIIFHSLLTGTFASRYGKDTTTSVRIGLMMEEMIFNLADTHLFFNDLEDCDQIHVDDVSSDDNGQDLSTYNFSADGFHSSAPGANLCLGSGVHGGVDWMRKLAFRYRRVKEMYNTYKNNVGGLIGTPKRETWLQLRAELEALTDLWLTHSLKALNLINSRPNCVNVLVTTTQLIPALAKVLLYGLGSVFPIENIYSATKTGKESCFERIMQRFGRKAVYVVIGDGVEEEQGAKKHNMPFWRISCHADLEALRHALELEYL
Target sequence (Q15475 whole entry, looked up): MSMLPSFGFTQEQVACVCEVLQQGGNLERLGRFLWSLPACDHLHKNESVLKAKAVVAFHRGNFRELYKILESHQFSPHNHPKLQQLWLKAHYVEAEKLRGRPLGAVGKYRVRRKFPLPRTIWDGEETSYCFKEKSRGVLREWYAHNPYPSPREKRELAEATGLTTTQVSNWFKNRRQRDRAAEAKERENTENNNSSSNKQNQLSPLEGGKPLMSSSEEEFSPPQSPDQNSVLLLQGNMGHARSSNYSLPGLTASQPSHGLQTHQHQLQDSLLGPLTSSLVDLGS
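AlphaScreen with GST-Six1 and His-Eya2 (5X mix: 250 nM and 500 nM), glutathione donor and nickel acceptor beads; buffer 50 mM Tris pH 8.0, 300 mM NaCl, 1 mM TCEP; 1 h at 37 C in the dark.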
TGFb CAGA inh = qHTS for Inhibitors of TGF-b: Confirmation of Cherry Picks; shares compounds with TGFb inhibitor; 1,600 compounds, 63% hits; Potency, µM (highest dose often 46.1 µM), for inactives: top-dose activity, negative = inhibition, usual class: inhibitors; HepG2 CAGA-GFP TGF-b reporter, GFP fluorescence, 18 h; cells stimulated with TGF-beta, 500 pg/mL; note: potency is the fitted concentration of half-maximal effect; % is set by controls: 0 for no effect and ±100 for the full control effect; nearly all actives have a fitted effect of over 65% in size
HepG2 tox-2 = qHTS for Inhibitors of TGF-b: Cytotox Counterscreen for Cherry Picks; Potency, µM (doses to about 46.1 µM), without a hit: top-dose activity, negative = cytotoxicity, most hits filed as inhibitors; shares compounds with TGFb inhibitor; HepG2 CAGA-GFP viability, ATP luminescence, 18 h; cells stimulated with TGF-beta, 500 pg/mL; 1,600 compounds, 27% hits; note: potency is the fitted concentration of half-maximal effect; % is set by controls: 0 for no effect and ±100 for the full control effect; nearly all actives have a fitted effect of over 70% in size
CCL64 TGFb inh = qHTS for Inhibitors of TGF-b: CCL64 Cells Orthogonal Assay for Cherry Picks; shares compounds with TGFb inhibitor; CCL64 CAGA-GFP reporter, TGF-b stimulated, GFP fluorescence, 18 h; 1,600 compounds, 41% hits; Potency, µM (series often up to 46.1 µM), for the others: at the top dose activity, negative = inhibition, most hits filed as inhibitors; AID 720536, 2013; note: potency is the fitted concentration of half-maximal effect; nearly all actives have a fitted effect of over 65% in size
COP TGFb inh = qHTS for Inhibitors of TGF-b: Hit Validation in HepG2 Cells using COP promoter. 1,600 compounds, 3% hits. Potency, µM (titrated, usually from 46.1 µM), for the others: at the top dose activity, negative = inhibition, hits mostly inhibitors. HepG2 COP-GFP TGF-b reporter, GFP fluorescence, 18 h; cells stimulated by added recombinant TGF-beta. shares compounds with TGFb inhibitor; note: potency is the fitted concentration of half-maximal effect; nearly all actives have a fitted effect of over 70% in size
Numbers without * were called inactive; i = inactive; ? = inconclusive; · = no result shown. Sampled rows, rich in hits. Any-hit rate of the full collection: about 2.8%. Unless noted, calls come from the whole dose curve; as a rule, active = well fitted curve in the direction sought with a large enough effect; inconclusive = small, poorly fitted or top-dose-only effect, or another doubt; inactive = no such curve, though single readings can be large; an effect the other way counts as inactive or inconclusive.

SMILES | S2 tox | HepG2 tox-1 | ATXN2 expr inh | TGFb inhibitor | CtBP-E1A inh | Six1-Eya2 blk | TGFb CAGA inh | HepG2 tox-2 | CCL64 TGFb inh | COP TGFb inh
Cc1cccc(/C=C2/Sc3ccc(C(=O)NCCN4CCCC4)cc3NC2=O)c1 | ? | -131% | · | ? | · | -12 | · | · | · | ·
CC(=O)Nc1nc2c(ccc3ccccc32)s1 | i | -53% | 33% | ? | 1 | 2 | · | · | · | ·
Cc1ccc2c(=O)n3c(nc2c1)C(Cc1ccc(O)cc1)NC(=O)c1cc2ccccc2cc1-3 (stereo not drawn) | ? | -32% | ? | ? | -4 | -3 | · | · | · | ·
Cc1ncc2c(c1CNC(=O)/C=C/c1cccs1)CCN(C(=O)C1CC(=O)OC13CCCCC3)C2 (stereo not drawn) | i | · | · | · | · | · | · | · | · | ·
O=C(c1ccc2c(c1)CCN2S(=O)(=O)c1ccccc1)N1CCN(c2cccc(Cl)c2)CC1 | i | 0% | -13% | -29% | · | · | · | · | · | ·
Cc1ccc(-c2ccnc(-n3ncc(C(=O)N4CCCCC4c4cccnc4)c3C3CC3)n2)o1 (stereo not drawn) | i | · | · | · | · | · | · | · | · | ·
OC[C@H]1O[C@@H](O[C@H]2[C@@H](O)[C@@](O)(CO)O[C@@H]2CO)[C@H](O)[C@@H](O)[C@@H]1O | · | · | 1% | · | · | · | · | · | · | ·
COc1cc(O)cc(O)c1C(=O)/C=C/c1ccccc1 | ? | -29% | ? | 14µM* | -6 | 1 | 21µM* | ? | ? | 21%
Cn1c(=O)n(C)c2cc(NS(=O)(=O)c3ccc(C(C)(C)C)cc3)c(NCc3ccccc3)cc21 | ? | -42% | 29% | ? | · | · | · | · | · | ·
Cc1ccc(-c2csc(N(CCO)CCCn3c(C(F)(F)F)nc4cc(C(F)(F)F)ccc43)n2)cc1 | ? | -12% | 2% | 7.1µM* | 4 | -6 | 21µM* | -25% | ? | -4%
COc1cc2ccccc2cc1C(=O)Nc1ccc(Cc2ccncc2)cc1 | ? | -17% | -19% | ? | -10 | -9 | 8.2µM* | ? | 12µM* | 43%
Cc1c(C(=O)NCC2CCCN(C)C2)cnn1-c1ncc2c(n1)-c1ccccc1CCC2 (stereo not drawn) | i | · | · | · | · | · | · | · | · | ·
COc1ccc(S(=O)(=O)N2CCN(CC(=O)Nc3ccc(C)c(F)c3)CC2)cc1 | i | -18% | -21% | 0% | 8 | -3 | · | · | · | ·
COc1ccc(Cl)cc1NC(=O)CSc1nnc(Cc2ccc(C)cc2)c(=O)[nH]1 | i | -16% | 5% | 8.9µM* | 2 | -3 | 21µM* | ? | -30% | 35%
O=c1c(Cc2ccc(Cl)cc2Cl)c(O)ccn1Cc1ccc(Cl)cc1 | i | 1% | -12% | 11µM* | 0 | -8 | ? | ? | ? | 24%
CC(C)c1c(C(=O)N(C)Cc2cccc3ncccc23)cnn1-c1nccc(-c2ccco2)n1 | i | · | · | · | · | · | · | · | · | ·
ON=C1c2ccccc2-c2ccc(F)cc21 | i | -16% | 11% | 1.6µM* | 0 | -7 | 9.2µM* | ? | -24% | 55%
COc1ccc(C(=O)/C=C/C(=O)N(Cc2ccc(F)cc2)C(C(=O)NC2CCCCC2)c2ccncc2)c(O)c1 (stereo not drawn) | ? | 2% | -29% | 10µM* | -3 | -16 | ? | -18% | 13µM* | 35%
Cc1ccc(S(=O)(=O)N(CC(=O)Nc2ccc(F)cc2F)Cc2ccc(F)cc2)cc1 | i | -36% | -2% | 0% | · | · | · | · | · | ·
COc1cccc2c1C(=O)c1c(O)c3c(c(O)c1C2=O)CC(O)(C(C)=O)CC3OC1CC(N(C)C)C(O)C(C)O1 (stereo not drawn) | ? | -42% | ? | 0.79µM* | ? | ? | 0.26µM* | 0.33µM* | 1µM* | ?
CCN1/C(=C\C=C(C(C)=O)C(C)=O)Sc2ccccc21 | i | 9% | 18% | 68% | -12 | -20 | · | · | · | ·
CC(=O)N(Cc1ccc(F)cc1)C1=C(NCc2ccccc2)C(=O)c2ccccc2C1=O | 22µM* | 3.2µM* | 11µM* | 6.3µM* | ? | -27 | 7.3µM* | 3.7µM* | 3.7µM* | ?
CN1CCN(Cc2c(O)ccc3occ(C(=O)c4ccccc4)c23)CC1 | ? | -29% | -9% | -1% | -3 | 3 | · | · | · | ·
O=C1[C@@H](Oc2ccccc2)[C@@H](c2cnc3ccccc3c2)N1c1ccccc1 | ? | -22% | -29% | 11µM* | -8 | -11 | 21µM* | -8% | 16µM* | -8%
COc1ccc(OC)c(CN2CCCC(C(=O)c3ccccc3SC)C2)c1 (stereo not drawn) | ? | -28% | ? | ? | -26 | -23 | ? | ? | ? | 40%
CC(C)(C)OC(=O)N1CCN(/[N+]([O-])=N/Oc2ccc([N+](=O)[O-])cc2[N+](=O)[O-])CC1 | · | -100% | · | ? | · | · | · | · | · | ·
Cc1ccc2[nH]c(C(=O)NCc3nc(-c4cccc(NC(=O)c5cc(C)oc5C)c4)oc3C)cc2c1 | i | · | · | · | · | · | · | · | · | ·

Assay outcomes as filed in PubChem.
